Results reported in PubChem BioAssay AID463173 (ICCB-Longwood Screening Facility, Harvard Medical School, 2010).
The whole screen tested about 52,000 compounds, of which about 4,300 (8.3%) were called active. The full list was thinned out, with actives kept by preference. A number with no mark means an inactive call. No stated cut-off is given here; in the data, active means survival mostly below about 52% (no sharp cut-off); inactive means mostly above about 56%.

These molecules were tested on DeltatarO mutant (assay: growth inhibition of S. aureus wild type versus tarO mutant, primary screen, teichoic acid synthesis inhibitors, RN4220, OD600 (AID 463173)). Conditions: OD600, 18 h, stronger effect = lower value, screened at 18.75 µg/mL (by protocol).
Molecule CCOc1ccccc1NC(=O)c1c(NC(=O)c2cccc(C)c2)sc2c1CCC2 has a survival of 74%. Molecule CCOC(=O)c1ccc(CN(Cc2ccc(Cl)cc2Cl)S(=O)(=O)c2cccc(Cl)c2)cc1 has a survival of 80%. CC(C)c1ccc(OCC(=O)Nc2cc(-c3ccccc3)no2)cc1 was tested, and the survival was 110%. For CCOC(=O)c1ccc(Nc2c(-c3ccc(O)c(OC)c3)nc3nc[nH]n23)cc1, the survival was 93%. Molecule Cc1c2cnn(-c3ccccc3)c(=O)c2c(C)n1CCCC(=O)Nc1ccc(F)cc1F has a survival of 72%. Work on O=C(c1cc2ccccc2oc1=O)N(Cc1ccc(F)cc1)C1CC1 yielded a survival of 88%. In the case of Cc1cc(OCC(=O)N(Cc2ccc(N(C)C)cc2)C2CCS(=O)(=O)C2)cc(C)c1Cl (stereo not drawn), the survival is reported as 97%. Molecule CCOC(=O)c1ccccc1NC(=O)CSc1ncc2c(n1)-c1ccccc1N(CC)S2(=O)=O has a survival of 83%. With Cc1cccc(-c2nc(CSCC(=O)NCCc3ccc(Cl)cc3)c(C)o2)c1 the survival was -7% (active). With CCS(=O)(=O)c1ncc(N(Cc2ccccc2)Cc2ccco2)c(C(=O)Nc2ccccc2C)n1 the survival was 45% (active). For Cc1nn(-c2ccccc2)c2sc(C(=O)Nc3ccccc3Br)cc12, the survival was 9% (active). O=c1c2oc3ccccc3c2n(Cc2ccccc2Cl)c(=O)n1Cc1ccc2c(c1)OCO2 showed a survival of 65%. CC(=O)N1CCc2nc3sc(C(=O)Nc4ccc(Cl)cc4F)c(N)c3c(C(F)(F)F)c2C1 showed a survival of 75%. In the case of O=C(Cn1c(=O)n(-c2ccccc2)c(=O)c2ccc(C(=O)NCc3ccc4c(c3)OCO4)cc21)Nc1ccc(Br)cc1, the survival is reported as 79%. In the case of O=C(N/N=C1/CSC(=O)N1Cc1cccs1)c1cccs1, the survival is reported as 75%. CC(=O)c1ccc(NC(=O)CC2Nc3cccc4cccc(c34)NC2=O)cc1 (stereo not drawn) showed a survival of 72%. With CCNc1nc(Cl)nc(NC2CCCCC2)n1 the survival was 90%. Molecule CCCCCC(=O)N(c1ccc(OCC)cc1)S(=O)(=O)c1ccc2c(c1)n(C)c(=O)n2C has a survival of 111%. CC1=Nc2cc(C(=O)N3CCCCC3)ccc2Sc2ccc(C)cc21 was tested, and the survival was 48%. For O=C(Cc1ccccc1)Nc1sc2c(c1C(=O)Nc1ccc(Cl)cc1)CCCC2, the survival was 47%. For COc1cc(NC(=O)c2cc3c(s2)-c2ccccc2OC3)cc(OC)c1OC, the survival was 55%. For Cc1cccc(N2CCN(CCNC(=O)Nc3ccc(Cl)cc3)CC2)c1C, the survival was 66%. Work on CC(=O)c1ccc(OC(=O)c2c(-c3ccccc3Cl)noc2C)cc1 yielded a survival of 94%. With CCS(=O)(=O)N1CC(=O)N(c2ccc(Cl)cc2)C(C)(C(=O)NC2CCCCC2)C1 (stereo not drawn) the survival was 96%. COc1cccc(-c2nc(SCc3cc(=O)c4cc(Cl)ccc4[nH]3)n[nH]2)c1 gave a survival of 94%. Cc1cc(C)c(NC(=O)Cn2nnc(C(=O)Nc3ccc(F)cc3F)c2N)c(C)c1 showed a survival of 81%. COc1cc(NC(=O)c2ccc3c(Cl)c4c(nc3c2)CCC4)cc(OC)c1OC showed a survival of 62%. For CC1CCN(S(=O)(=O)c2ccc3c(ccn3CC(=O)NCc3ccc(N(C)C)cc3)c2)CC1, the survival was 77%. In the case of COc1cccc(NC2=CC(c3ccc(C(C)C)cc3)N(c3cccc(OC)c3)C2=O)c1 (stereo not drawn), the survival is reported as 73%. COc1ccc(C(=O)CSc2nc3cc(C(=O)NC4CCCC4)ccc3c(=O)n2CC2CCCO2)cc1 (stereo not drawn) gave a survival of 95%. For CCOc1ccc(NC(=O)c2c(NC(=O)c3ccccc3F)sc3c2CCC3)cc1, the survival was 155%. O=C(NCCc1ccc(Cl)cc1)C(=O)NCC(c1cccs1)S(=O)(=O)c1ccccc1 (stereo not drawn) gave a survival of 77%. With COc1ccc(-c2cc(C(F)(F)F)n3nc(-c4ccccc4)cc3n2)cc1OC the survival was 61%. Cc1ccc(CC(=O)NCc2nc(-c3cccc(C)c3)no2)cc1 gave a survival of 69%. Work on COc1ccc(-c2nc3c(c(SCC(=O)Nc4cc(C)cc(C)c4)n2)Cc2c(CO)cnc(C)c2O3)cc1 yielded a survival of 80%. Work on CCOC(=O)CC(NC(=O)Cn1nnc(-c2ccccc2F)n1)c1ccccc1Cl (stereo not drawn) yielded a survival of 77%. With COc1cccc(-c2cc(C(F)(F)F)nc(NCc3ccc(F)cc3)n2)c1 the survival was 4% (active). For Cc1noc(-c2ccc(N3CCCCC3C)c([N+](=O)[O-])c2)n1 (stereo not drawn), the survival was 108%. With COC(=O)c1ccccc1NC(=O)Cc1noc2ccc(C)cc12 the survival was 39% (active). In the case of COc1ccccc1NC(=O)c1ccccc1C(=O)O, the survival is reported as 82%. For Cc1c(NC(=O)c2cc(-c3ccc(Cl)cc3)on2)c(=O)n(-c2ccccc2)n1C, the survival was 121%. For O=c1c2ccccc2n(Cc2cccc(F)c2)c(=O)n1Cc1ccccc1Cl, the survival was 29% (active). CCn1ccc2c(OCC(=O)Nc3ccccc3C)cccc2c1=O was tested, and the survival was 8% (active). CCN1C(=O)C2C(c3ccc(OC)cc3)NC(CC)(C(=O)OC)C2C1=O (stereo not drawn) showed a survival of 56%. In the case of CCC(=O)N1CCc2cc(CNC(=O)Nc3cc(C)ccc3C)ccc21, the survival is reported as 84%. CCN(CC)N=Nc1ccc(S(=O)(=O)N2CCSC2C(=O)O)cc1 (stereo not drawn) was tested, and the survival was 103%. In the case of CCc1ccc(-c2nc3cc(NC(=O)c4cc5ccccc5cc4OC)ccc3o2)cc1, the survival is reported as 11% (active). In the case of Cc1ccc(OCC(O)Cn2c(=N)n(CCN3CCCCC3)c3ccccc32)cc1 (stereo not drawn), the survival is reported as 36% (active).
